Screening results (PubChem BioAssay)
This is a sample that favours compounds with a hit; in the whole collection about 5.4% have one here.
FMDV inh: foot and mouth disease virus antiviral activity | AID 1159524 | Potency, µM (highest dose often 57.9 µM), for inactives: at the highest dose activity change, negative = inhibition, hits mostly inhibitors | FMDV antiviral cell-based qHTS | 1.2% of 410,000 active; calls by dose curve; tested in HEK293T cells; also: read-out not given here; nearly all actives have a fitted effect of over 45% in size
Vaccinia mCherry: vaccinia inhibition (mCherry reporter); Vaccinia virus mCherry reporter infection, fluorescence; Potency, µM (highest dose often 36.5 µM), inactives show at the highest dose activity change, negative = inhibition, usual class: inhibitors; 0.63% of 310,000 active; calls by dose curve; tested in A549 cells; also: nearly all actives have a fitted effect of over 35% in size
MARV entry inh: inhibitors of Marburg virus binding or cell entry. Marburg virus pseudotyped entry inhibition, cell reporter. AID 540276. 1.8% of 300,000 active. Potency, µM (series often up to 37.8 µM), for inactives: top-dose activity change, negative = inhibition, hits mostly inhibitors; calls by dose curve; tested in HEK293 cells
Lassa entry inh: inhibitors of Lassa virus binding or cell entry; 1.2% of 300,000 active; Potency, µM (titrated, usually from 37.9 µM), inactives show top-dose activity change, negative = inhibition, hits mostly inhibitors; Lassa virus pseudotype entry inhibition, cell reporter; calls by dose curve; tested in HEK293 cells; also: nearly all actives have a fitted effect of over 50% in size
Sm TGR inh: blocks Schistosoma mansoni thioredoxin glutathione reductase. Q962Y6. purified TGR, DTNB reduction, TNB absorbance 405 nm. Potency, µM (highest dose often 114 µM), for inactives: at the highest dose activity change, negative = inhibition, usual class: inhibitors. 3% of 360,000 active; active = well fitted inhibition curve with a large enough effect; inconclusive = small, poorly fitted or top-dose-only effect; inactive = no such curve, though single readings can be large or run the other way; also: nearly all actives have a fitted effect of over 60% in size
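First, TGR (20 nM dispensed) and NADPH were mixed with compound. Second, a 15 min room-temperature incubation followed. Third, further NADPH and then DTNB were added to start the reaction. Finally, TNB absorbance was monitored kinetically.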
Vaccinia Venus: vaccinia inhibition (Venus reporter). Vaccinia virus Venus reporter expression, fluorescence. Potency, µM (highest dose often 36.5 µM), without a hit: top-dose activity change, negative = inhibition, hits mostly inhibitors. 0.46% of 330,000 active. AID 720580; calls by dose curve; tested in A549 cells; also: nearly all actives have a fitted effect of over 30% in size
* marks the source's active call; other numbers are inactive results; i = inactive; ? = inconclusive; / = not tested or not shown; [ ] = dose if it differs, or a comment. % is scaled to controls: 0 for no effect and ±100 for the full control effect; potency is read from the fitted curve at half-maximal effect.

SMILES	FMDV inh	Vaccinia mCherry	MARV entry inh	Lassa entry inh	Sm TGR inh	Vaccinia Venus
Cc1noc(C)c1S(=O)(=O)N1CCC(C(=O)N2CCN(c3ccc(F)cc3)CC2)CC1	?	-20%	1%	-15%	-22%	-19%
Cc1ccsc1C=Nc1ccc(O)cc1	-21%	-8%	?	?	18µM*	6%
COc1ccc(CC(=O)N2CCN(c3ccccn3)CC2)cc1OC	-7%	-11%	7%	11%	3%	-10%
Cc1ccc(SCc2nc(-c3ccc(C(=O)Nc4cc(C)ccc4C)cc3)oc2C)cc1	0%	-15%[7.34 µM]	/	?	-35%	-17%[7.34 µM]
N#CC(c1ccccn1)c1ncc(C(F)(F)F)cc1Cl (stereo not drawn)	-9%	-7%	-1%[46.1 µM]	7%[46.1 µM]	24%	-13%
Cc1ccc(/C=N/NC(=O)c2ccncc2)s1	16%	i	23%[46.1 µM]	7%[46.1 µM]	0%	-3%
Cc1ccc(CN(C)C(=O)c2cc(Br)c(Br)s2)o1	9%	i	0%[46.1 µM]	18%[46.1 µM]	50µM*	-4%
CC1=C(C(=O)Nc2ccc(Cl)cc2)C(c2ccc(C(F)(F)F)cc2)n2nnnc2N1 (stereo not drawn)	?	-6%	-3%[46.1 µM]	8%[46.1 µM]	2%	-12%
Cc1cc2cc(CN(CC3CCCO3)C(=S)Nc3ccccc3)c(=O)[nH]c2cc1C (stereo not drawn)	-24%	-22%	?	7.1µM*	4%	?
CC(C)CN(C)Cc1c(C(=O)N2CCc3ccccc3C2)nc2ccc(Cl)cn12	-16%	-2%	11µM*	-5%	-4%	-14%
C#C[C@]1(O)CC[C@H]2[C@@H]3CCC4=Cc5oncc5C[C@]4(C)[C@H]3CC[C@@]21C	40µM*	0%	/	/	/	-20%
Cc1ccc(C2C=C(c3ccccc3)Nc3nc(N4C(=O)CCC4=O)nn32)cc1 (stereo not drawn)	1%	-20%	14%[46.1 µM]	-5%	22µM*	-10%
O=C(O)c1ccc(CNc2ncnc3nc[nH]c23)cc1	/	i	/	/	/	-15%
CC(=O)Nc1cccc(Oc2ncnc3scc(-c4ccc(C(C)C)cc4)c23)c1	-18%	-13%	2.8µM*	2.5µM*	6%	-9%
CCc1ccc(NC(=O)CSc2nc3ccsc3c(=O)n2C(C)CC)cc1 (stereo not drawn)	-32%	-15%	/	?	-4%	-26%
Cn1c(/C=C/c2ccc(Cl)cc2Cl)c([N+](=O)[O-])c(=O)n(C)c1=O	32µM*	/	/	/	4%	/
CC(=O)OC[C@H]1O[C@H](CC=NO[C@@H](C)c2cc(-c3c(C)cc(C)cc3C)no2)C=C[C@@H]1OC(C)=O	/	/	-3%[14.2 µM]	/	/	/
CCC1(C2CCN(C(=O)c3cc(F)ccc3F)CC2)NC(=O)N(CCc2scnc2C)C1=O (stereo not drawn)	-3%	-5%	/	/	/	21%
Cc1nnc(SCC(=O)Nc2ccccc2NC(=O)CSc2nnc(C)s2)s1	-7%	/	-5%	5%	5%	10%
O=C(Nc1nc2ccccc2[nH]1)NC1CCCCC1	-26%	-10%	?	11µM*	-4%	-20%
Cc1ccc(N2C(=O)NC(=O)/C(=C/c3cnc(-c4ccccc4)nc3)C2=O)cc1C	-11%	-19%	14%	17%	1.8µM*	-5%
O=C(COC(=O)CNC(=O)C1CCCCC1)NC1CC1	/	25%	/	/	/	8%
CCOC(=O)C1=C(CS(=O)(=O)c2ccccc2)NC(=O)NC1c1ccccc1OCC (stereo not drawn)	-13%	i	2%	/	25µM*	-7%
CN(C)/C=C1/Sc2ccccc2C1=O	47%	i	4%	19%	7%	-16%
COc1ccc(/C(O)=C2/C(=O)C(=O)N(CCN(C)C)C2c2ccccn2)cc1OC (stereo not drawn)	9%	-2%	5%	17%	13µM*	7%
SMILES	FMDV inh	Vaccinia mCherry	MARV entry inh	Lassa entry inh	Sm TGR inh	Vaccinia Venus
O=C1N[C@H](Cc2ccccc2)COC(=O)[C@H](Cc2ccc(F)cc2)C/C=C\C[C@@H]1CC(=O)N(CCO)Cc1ccccc1	-24%	-17%	/	/	/	-28%
Cc1noc(C)c1S(=O)(=O)N1CCC(C(=O)N2CCN(C3CCCC3)CC2)CC1	/	/	/	/	32µM*	/
CCOC(=O)CCCCC(=O)c1[nH]c(=O)[nH]c1CN1CCOCC1	/	-3%	-25%	3%	-27%	2%
COc1ccc(Oc2ncc3ncc(=O)n(Cc4cccc(OC)c4)c3n2)cc1	-14%	/	/	/	/	/
COc1ccc(-c2nn(-c3ccccc3)cc2/C=N/N=C(N)N)cc1OC	?	?	10µM*	?	-2%	?
COc1ccc(-c2nn3ncccc3c2-c2ccnc(Nc3cccc(C(F)(F)F)c3)n2)cc1	/	/	/	25µM*	/	/
